CD40 NFkB inh: CD40 pathway inhibition in BL2 cells; 83,000 tested, 0.94% active; BL2 NF-kB luciferase reporter, CD40L-induced, 4 h; inhibition, % at 10 µM;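 active = mean inhibition of at least 50% with a set share of replicates also reaching that level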
Large screens that a line does not name were inactive. The sample as a whole holds a higher share of hits than the screen did.

O=[N+]([O-])c1ccc(N2CCOCC2)c2c1no[n+]2[O-]	CD40 NFkB inh 86.0
c1ccc(CC(c2ccccc2)N2CCCCC2)cc1 (stereo unspecified)	none
COC(=O)[C@@H]1[C@@H](CO)[C@@H]2Cn3c(ccc(/C=C/c4ccccc4)c3=O)[C@H]1N2CC1CCCC1	none
C=CCN1[C@@H]2CN(S(C)(=O)=O)C[C@H]1C2c1ccccc1 (stereo partly specified)	none
COC(=O)[C@H]1[C@H](CO)[C@H]2Cn3c(ccc(-c4cccc(F)c4)c3=O)[C@@H]1N2C(=O)CC1CC1	none
